Test results taken from PubChem BioAssay AID1159580 (chemical genetic matrix, 2015).
Values joined by “and” are separate entries in the source; they are usually repeats but may differ in a detail not shown here. Equal entries are not always repeated. Among all 5,500 compounds or so, about 2,000 (36%) were called active. Roughly 18% stayed inconclusive and do not appear here. Cut-off read from the data, not from the text of the source: active = normalized growth mostly below about 0.91 (no sharp cut-off); inconclusive = no clear call, values can overlap the other calls; inactive = mostly above about 0.92. The list shows a part of the results.

Experiment: chemical genetic growth profiling, strain panel (AID 1159580);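 note: tested at 20 µM; growth read once vehicle control cultures reached saturation at 30 °C; 1 = growth at the plate median or of vehicle wells; lower values mean less growth of the strain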
Details: S. cerevisiae deletion strains, growth OD

Measured: normalized growth

N#Cc1ccc2c(c1)N(CCCN1CCC(O)CC1)c1ccccc1S2
active: locus YDR392W, strain spt3, stronger effect = lower value 0.72
inactive: locus YAL013W, strain DEP1, stronger effect = lower value 1 | locus YAL021C, strain ccr4, stronger effect = lower value 1.01 | locus YAL026C, strain drs2, stronger effect = lower value 0.99 | locus YAL030W, strain snc1, stronger effect = lower value 0.999 | locus YBL061C, strain skt5, stronger effect = lower value 0.984 | locus YBR009C, strain hhf1, stronger effect = lower value 0.953 | locus YBR021W, strain FUR4, stronger effect = lower value 1 | locus YBR023C, strain chs3, stronger effect = lower value 0.982 | locus YBR171W, strain sec66, stronger effect = lower value 1 | locus YBR229C, strain ROT2, stronger effect = lower value 1.02 | locus YBR231C, strain swc5, stronger effect = lower value 0.994 | locus YBR279W, strain paf1, stronger effect = lower value 0.987 | locus YCL011C, strain gbp2, stronger effect = lower value 0.989 | locus YCL016C, strain dcc1, stronger effect = lower value 0.987 | locus YCL029C, strain bik1, stronger effect = lower value 1.03 | locus YCL061C, strain MRC1, stronger effect = lower value 0.992 | locus YCL069W, strain vba3, stronger effect = lower value 0.993 | locus YCR088W, strain abp1, stronger effect = lower value 0.996 | locus YDL005C, strain med2, stronger effect = lower value 0.991 | locus YDL035C, strain GPR1, stronger effect = lower value 1.01 | locus YDL040C, strain nat1, stronger effect = lower value 0.975 | locus YDL074C, strain BRE1, stronger effect = lower value 1 | locus YDL101C, strain DUN1, stronger effect = lower value 1 | locus YDL134C, strain PPH21, stronger effect = lower value 1.01 | locus YDL185W, strain tfp1, stronger effect = lower value 1.03 | locus YDL192W, strain arf1, stronger effect = lower value 1.03 | locus YDR001C, strain nth1, stronger effect = lower value 0.992 | locus YDR069C, strain doa4, stronger effect = lower value 0.995 | locus YDR101C, strain arx1, stronger effect = lower value 1.01 | locus YDR137W, strain rgp1, stronger effect = lower value 1.02 | locus YDR150W, strain NUM1, stronger effect = lower value 0.999 | locus YDR159W, strain sac3, stronger effect = lower value 0.979 | locus YDR162C, strain NBP2, stronger effect = lower value 1.02 | locus YDR195W, strain ref2 1 | locus YDR297W, strain sur2, stronger effect = lower value 0.99 | locus YDR318W, strain mcm21, stronger effect = lower value 1.02 | locus YDR334W, strain swr1, stronger effect = lower value 0.996 | locus YDR335W, strain msn5, stronger effect = lower value 0.996 | locus YDR388W, stronger effect = lower value 1.03 | locus YDR502C, strain sam2, stronger effect = lower value 1.01 | locus YEL003W, strain gim4, stronger effect = lower value 1 | locus YEL037C, strain rad23, stronger effect = lower value 0.996 | locus YEL061C, strain CIN8 (second series), stronger effect = lower value 0.994 | locus YEL061C, strain CIN8, stronger effect = lower value 1 | locus YER015W, strain faa2, stronger effect = lower value 1 | locus YER016W, strain bim1, stronger effect = lower value 0.996 | locus YER110C, stronger effect = lower value 1.02 | locus YER111C, strain swi4, stronger effect = lower value 0.984 | locus YER155C, strain BEM2 (second series), stronger effect = lower value 0.912 | locus YER155C, strain BEM2, stronger effect = lower value 1 | locus YER167W, strain BCK2, stronger effect = lower value 1.01 | locus YFR010W, strain ubp6, stronger effect = lower value 0.999 | locus YGL078C, strain dbp3, stronger effect = lower value 1.01 | locus YGL086W, strain mad1, stronger effect = lower value 1.02 | locus YGL167C, strain pmr1, stronger effect = lower value 0.995 | locus YGL173C, strain kem1, stronger effect = lower value 0.991 | locus YGL227W, strain vid30, stronger effect = lower value 0.996 | locus YGL240W, strain doc1, stronger effect = lower value 0.97 | locus YGL248W, strain PDE1, stronger effect = lower value 1.01 | locus YGL253W, strain hxk2, stronger effect = lower value 0.991 | locus YGR078C, strain PAC10, stronger effect = lower value 0.998 | locus YGR135W, strain pre9, stronger effect = lower value 1.01 | locus YGR229C, strain SMI1, stronger effect = lower value 1 | locus YGR252W, strain gcn5, stronger effect = lower value 1.01 | locus YHR013C, strain ard1, stronger effect = lower value 0.897 | locus YHR027C, strain rpn1, stronger effect = lower value 0.997 | locus YHR030C, strain SLT2, stronger effect = lower value 1.01 and 1.03 | locus YHR079C, strain IRE1 (second series), stronger effect = lower value 1.02 | locus YHR079C, strain IRE1, stronger effect = lower value 1.04 | locus YHR094C, strain hxt1, stronger effect = lower value 1.02 | locus YHR129C, strain ARP1, stronger effect = lower value 1 | locus YHR142W, strain chs7, stronger effect = lower value 0.997 | locus YHR200W, strain rpn10, stronger effect = lower value 1.02 | locus YIL066C, strain RNR3, stronger effect = lower value 1.01 | locus YIL073C, strain SPO22, stronger effect = lower value 1.03 | locus YIL125W, strain kgd1, stronger effect = lower value 1.03 | locus YIR030C, strain dcg1, stronger effect = lower value 1.03 | locus YJL092W, strain hpr5, stronger effect = lower value 1 | locus YJL095W, strain BCK1 (second series), stronger effect = lower value 0.988 | locus YJL095W, strain BCK1, stronger effect = lower value 0.983 and 1.04 | locus YJL115W, strain asf1, stronger effect = lower value 0.994 | locus YJL129C, strain trk1, stronger effect = lower value 0.994 | locus YJL134W, strain LCB3, stronger effect = lower value 1 | locus YJL154C, strain vps35, stronger effect = lower value 0.987 | locus YJL164C, strain tpk1, stronger effect = lower value 0.992 | locus YJL166W, strain qcr8, stronger effect = lower value 0.997 | locus YJL168C, strain set2, stronger effect = lower value 1.02 | locus YJL187C, strain SWE1 (second series), stronger effect = lower value 1.01 | locus YJL187C, strain SWE1, stronger effect = lower value 0.998 | locus YJR043C, strain POL32, stronger effect = lower value 1.01 | locus YJR066W, strain TOR1, stronger effect = lower value 0.955
